Screening data: PubChem, Broad Institute
Ecoli rRNA inh – reduced GFP signal of wild-type E. coli, primary screen, bacterial rRNA inhibitor project, GFP/RFP fluorescence, OD600, single point; GFP signal change (wild-type ribosome), % (concentration not given with the values); AID 720706, 2013; 350,000 tested, 1.6% active; E. coli WT GFP vs humanized-ribosome RFP mutants, 24 h; active compounds read low; DMSO median 0, no signal -100;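 active means significant combined selectivity score with lowered wild-type GFP, culture density cut under 30%, mutant RFP and density less affected; inactive means any of these conditions unmet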
EWS-Fli inh – EWS/Fli-driven NR0B1 reporter inhibitors, primary screen, A673 cells, NR0B1 luciferase, luminescence, MLPCN library; viability-normalised; inhibition, % at 12.6 µM; 350,000 tested, 0.67% active;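 active means mean inhibition of at least 50% after viability correction, with every replicate also passing that limit; inconclusive means mean reaches 50% but only one of two replicates passes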;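 further: firefly luciferase signal divided by Alamar Blue viability fluorescence both relative to DMSO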
PGC1a acetyl inh – inhibitors of PGC1a acetylation signal, primary screen, cell-based, U2OS, AlphaScreen, inhibitor mode; 350,000 tested, 0.17% active; AID 651687, 2012; inhibition, % at 15.6 µM; AlphaScreen anti-acetyl-lysine; with virally co-expressed GCN5 acetyltransferase;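 active means every replicate shows inhibition of at least 40%; inconclusive means mean inhibition at least 40% but some replicate below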;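 further: 0% = neutral control wells and 100% = positive control wells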
PAX8 reporter – inhibitors of PAX8-driven TPO luciferase reporter, primary screen, RMG-I cells, single concentration; SteadyGlo, 24 h; 360,000 tested, 1.2% active; AID 652154, 2013; inhibition, % at 12.6 µM;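 active means mean replicate inhibition at least 60% with every replicate also reaching 60%; inconclusive means only one of the two criteria is met; inactive means mean below 60% and not all replicates reaching 60%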;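 further: luciferase light reporting Pax8 driven TPO promoter activity; plate controls were median of neutral control wells for no effect and mitoxantrone controls for full effect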
LGR2 antag – inhibitors of bursicon-induced LGR2 CRE-luciferase signal, primary screen, cell-based, HEK293, CRE-luciferase reporter, bursicon stimulation; Drosophila bursicon receptor LGR2 (rickets); bursicon-stimulated, 4 h; inhibition, % at 9.99 µM; 380,000 tested, 0.35% active;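 active means drop in luminescence signal, shown as inhibition above about 50% in the replicate tests, limit read from the data, passing the limit was not always enough; inconclusive means probably only some replicates passing the limit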;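 further: agonist challenge used bursicon conditioned medium at about half maximal strength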
SIRT5 block – SIRT5 desuccinylase inhibitors, primary screen, biochemical, fluorescence imaging, single point, set 5; NAD-dependent protein deacylase sirtuin-5, mitochondrial (Homo sapiens), Q9NXA8; Purified SirT5, succinyl-peptide AMC, trypsin-coupled fluorescence; inhibition, % at 15 µM; 330,000 tested, 1.1% active; in the data active means inhibition above about 15%; inconclusive means no clear call, values can overlap the other calls
Target sequence (Q9NXA8 whole entry, looked up): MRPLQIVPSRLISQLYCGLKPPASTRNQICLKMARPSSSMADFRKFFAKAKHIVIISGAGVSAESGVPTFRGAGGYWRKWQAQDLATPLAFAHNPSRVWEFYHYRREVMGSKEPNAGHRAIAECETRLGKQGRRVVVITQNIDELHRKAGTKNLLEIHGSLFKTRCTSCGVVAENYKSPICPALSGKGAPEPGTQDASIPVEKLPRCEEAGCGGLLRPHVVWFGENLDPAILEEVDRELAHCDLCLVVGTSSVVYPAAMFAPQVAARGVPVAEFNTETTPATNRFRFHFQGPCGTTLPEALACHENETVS
Active calls of the source: *; ? = inconclusive; . = no result shown; ! = not active in a repeat. Only some compounds are listed: those with a hit (about 3.4% of all), similar ones and a draw of the others.

SMILES	Ecoli rRNA inh	EWS-Fli inh	PGC1a acetyl inh	PAX8 reporter	LGR2 antag	SIRT5 block
O=C(Nc1ccc(Cl)c(Cl)c1)Nn1cnnc1	-22*	-5	-9	-11	13	3
CC1(C)NC(=O)N(CCOCCOc2ccccc2-c2ccccc2)C1=O	-21	10	.	2	15	26*
Cc1cccc(NC(=S)NCCSc2ccc(Cl)cc2)c1	-37*	10	7	-18	-1	-4
C[C@H](CO)N1C[C@H](C)[C@@H](CN(C)Cc2ccc(C(F)(F)F)cc2)OCCCC[C@H](C)Oc2ccc(NS(=O)(=O)c3ccc(Cl)cc3)cc2C1=O	1	19	-13	99*	29	19*
CN(C)CCN1CCN(C2CN(Cc3cn(Cc4ccccc4C(F)(F)F)nn3)S(=O)(=O)C2)CC1 (centres undefined)	5	-10	-16	-6	11	21*
Cc1ccc(-c2nn(-c3ccccc3)cc2CO)cc1	-7	-90	16	-143	-39	-6
O=C(Nc1ccccc1F)N1CC(=O)N2[C@@H](CO)[C@@H](c3ccc(C#Cc4ccccc4)cc3)[C@@H]2C1	-15	-13	5	0	14	1
C[C@H](CO)N1C[C@H](C)[C@@H](CN(C)C(=O)Nc2ccc3c(c2)OCO3)Oc2ccc(NC(=O)c3ccncc3)cc2CC1=O	-3	-19	9	.	-8	-2
COc1ccc(S(=O)(=O)Nc2ccc3c(c2)C(=O)N([C@@H](C)CO)C[C@H](C)[C@H](CN(C)S(=O)(=O)c2ccc(Cl)cc2)O3)cc1	0	16	6	30	11	.
O=C(Nc1ccccc1F)N1C[C@H]2[C@@H](c3ccccc31)[C@H](CO)N2C(=O)C1CC1	-2	-13	4	-18	-13	.
COc1ccc(NC(=O)c2oc3ccccc3c2NC(=O)C2CCCO2)cc1OC (centres undefined)	-37*	-124	-1	-106	-13	1
CCOC(=O)N(O)c1ccc(C=Cc2ccccc2)cc1	-8	-63	49*	-71	67*	0
COc1ccc(F)cc1C(=O)C1CCCN(Cc2cn(C)c3ccccc23)C1 (centres undefined)	-31*	13	-9	33	6	0
CC1=C/C(=N\Nc2ccccc2[N+](=O)[O-])CC(C)(C)C1	-12	-3	.	10	-28	19*
Cc1cccc(S(=O)(=O)N2CC[C@@H]3[C@H](CO)Nc4ccc(C5=CCCCC5)cc4[C@@H]32)c1	-7	5	-1	83*	7	4
C[C@H]1CN(C)C(=O)c2cc([N+](=O)[O-])ccc2O[C@H]1CN(C)C(=O)OC(C)(C)C	-3	.	.	.	.	.
Clc1cccc(OCCCN2CCCC2)c1Cl	11	3	-6	-3	0	-3
CNc1nc(N/N=C/c2ccc([N+](=O)[O-])cc2)nc(Nc2ccccc2)n1	-40*	4	.	-10	13	0
CC(C)C#Cc1ccc2c(c1)O[C@H](CN(C)Cc1ccccc1)[C@@H](C)CN([C@H](C)CO)S2(=O)=O	7	22	-8	.	37	1
C[C@@H]1CN([C@@H](C)CO)C(=O)CCCn2nncc2CO[C@@H]1CN(C)Cc1cccnc1	1	2	3	.	7	.
C[C@H]1CCCCO[C@H](CN(C)Cc2ccc(C(F)(F)F)cc2)[C@@H](C)CN([C@@H](C)CO)C(=O)c2cc(NC(=O)Nc3ccc4c(c3)OCO4)ccc2O1	-5	8	4	46	8	5
C[C@H]1CN([C@@H](C)CO)C(=O)c2cc(NS(=O)(=O)c3ccccc3)ccc2O[C@@H]1CN(C)S(=O)(=O)c1ccccc1	-2	8	-3	-1	-6	4
CSc1ccc(CN(C)C(=O)C(Cc2ccccc2)NC(=O)c2ccccc2)cc1 (centres undefined)	-11	.	.	30	16	-2
COC(=O)Cc1c(O)ccn(Cc2ccc(Cl)c(Cl)c2)c1=O	-21*	-12	4	7	5	-3
Cc1noc(C)c1S(=O)(=O)Nc1ccc2c(c1)C(=O)N([C@@H](C)CO)C[C@@H](C)[C@@H](CN(C)S(=O)(=O)c1c(C)noc1C)O2	1	-1	-4	12	6	.
SMILES	Ecoli rRNA inh	EWS-Fli inh	PGC1a acetyl inh	PAX8 reporter	LGR2 antag	SIRT5 block
CCOc1cc(/C=C2\SC(=Nc3ccccc3)N(c3ccccc3)C2=O)ccc1OCC(=O)O	-31*	-36	.	10	6	6
CCCC(=O)N1CC2(C1)CN(C(C)=O)[C@H](CO)c1c2c2ccc(OC)cc2n1C	3	-6	5	-12	1	-3
Cn1c(=O)n(C)c2cc([N+](=O)[O-])c(N3CCN(C(=O)c4cccc(Cl)c4)CC3)cc21	.	.	-7	11	4	.
Cn1c(=N)n(CC(=O)c2ccc(Br)s2)c2ccccc21	.	.	-9	.	.	.
CCOc1ccc([C@@H]2CC=C(C(=O)O)CN2S(=O)(=O)c2ccc(C)cc2)cc1	-26*	-10	.	-15	.	1
O=C(COC(=O)c1ccc(F)cc1F)NCCC1=CCCCC1	-7	2	10	1	-21	-2
C[C@@H]1CN([C@@H](C)CO)S(=O)(=O)c2ccc(C#Cc3ccc(F)cc3)cc2O[C@@H]1CN(C)C(=O)NC1CCCCC1	-6	14	21	85*	34	16*
CCOc1ccccc1CNS(=O)(=O)c1cc(-c2cc(C)no2)ccc1OC	0	1	-21	-2	-7	-4
Cc1ccsc1/C=N/NC(=S)NCCc1ccccc1	-8	-82	15	12	.	16*
C[C@@H]1CN([C@@H](C)CO)C(=O)c2cc(-c3cccnc3)cnc2O[C@H]1CN(C)C(=O)Nc1ccc2c(c1)OCO2	2	-16	-1	.	-14	32*
Cc1noc(C)c1NC(=O)Nc1ccc2c(c1)C(=O)N([C@H](C)CO)C[C@@H](C)[C@@H](CN(C)S(=O)(=O)c1cn(C)cn1)OCCCC[C@H](C)O2	-1	-3	6	13	-4	0
O=C(N[C@@H]1CC[C@H](CCNC(=O)C2CCC2)O[C@@H]1CO)c1ccccn1	0	7	-4	-2	2	-1
CCCN1C(=O)/C(=C/c2ccc3c(c2)OCO3)NC1=S	-24*	-5	.	6	-5	-1
COc1ccc(S(=O)(=O)Nc2ccc3c(c2)C(=O)N([C@H](C)CO)C[C@H](C)[C@H](CN(C)S(=O)(=O)c2ccc(Cl)cc2)OCCCC[C@H](C)O3)cc1	1	10	1	?	14	16*
Cc1cccc(-c2ccc([C@H]3[C@H](CO)N4C(=O)CN(C(=O)Cc5ccccn5)C[C@@H]34)cc2)c1	-1	2	5	-24	-4	1
COc1ccc(S(=O)(=O)N(C)C[C@H]2OCCCC[C@H](C)Oc3ccc(NC(=O)c4ccccc4)cc3C(=O)N([C@H](C)CO)C[C@H]2C)cc1	-1	5	-8	-14	8	3
Cc1cc(C)n2c(Nc3ccc4c(c3)OCCO4)c(-c3cc4ccccc4o3)nc2n1	-2	36	.	-60	92*	-5
